High-throughput results as filed in PubChem BioAssay.
An excerpt weighted towards active compounds, which were near 4.8% of everything screened.
DAX1 inh-1: DAX1 (NR0B1) inhibition, primary screen; HEK293T StAR-luciferase reporter, SF-1/DAX-1 repression relief; 370,000 tested, 1.1% active; inhibition, % at 6.8 µM;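 active = inhibition above the mean over all tested compounds plus 3 SD, cut at about 3.6% in these data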;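 note: 0% = DAX-1 cells with DMSO and 100% = cells lacking DAX-1 with DMSO; higher inhibition means more luminescence from relief of DAX-1 repression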
hgDAF-12 ag: agonists of H. glycines DAF-12 nuclear receptor; activation, % at 6.8 µM; 370,000 tested, 1.8% active; HEK293 GAL4-hgDAF12 UAS-luciferase reporter, agonist luminescence; normalized to butyrate control;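 active = activation above a cutoff set at the mean of all screened compounds plus 3 SD, cut at about 10% in these data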;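 note: 0% = DMSO wells and 100% = sodium butyrate wells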
DAX1 inh-2: inhibitors of human orphan nuclear receptor DAX1 (NR0B1). inhibition, % at 6.75 µM. HEK293 Gal4-DAX1 luciferase reporter, luminescence. P51843. 340,000 tested, 0.99% active;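 active = inhibition above the mean over all tested compounds plus 3 SD, cut at about 4.2% in these data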;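 note: 0% = DAX1-transfected cells with DMSO and 100% = empty-vector control cells with DMSO; inhibition shows as a rise in luminescence from relieved DAX1 repression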
Target sequence (P51843 207-470 limits assumed): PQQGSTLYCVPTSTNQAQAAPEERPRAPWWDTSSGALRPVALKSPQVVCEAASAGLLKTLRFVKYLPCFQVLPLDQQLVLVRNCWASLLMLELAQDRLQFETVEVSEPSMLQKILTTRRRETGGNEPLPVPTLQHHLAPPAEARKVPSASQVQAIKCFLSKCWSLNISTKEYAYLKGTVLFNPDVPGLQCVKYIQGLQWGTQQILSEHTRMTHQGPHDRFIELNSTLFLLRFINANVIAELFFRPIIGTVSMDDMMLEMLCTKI
SMARCA2 activ: increases SMARCA2 function in MMTV reporter cells; activation, % at 9.1 µM; 370,000 tested, 1% active; AID 652017; MG213 cells, MMTV-luciferase reporter, dexamethasone, overnight; in the data active = activation above about 7.8%;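 note: 0% = vehicle wells and 100% = reference activator wells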
ssDAF12 agonist: S. stercoralis DAF-12 activation, primary screen; HEK293 ssDAF-12/GRIP1 lit1-tk-luc reporter, luminescence; % of 3 µM dafachronic acid response; activation, % at 6.8 µM; 370,000 tested, 1% active; AID 652126;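 active = activation above the mean over all tested compounds plus 3 SD, cut at about 0.9% in these data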;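 note: 0% = DMSO-only wells and 100% = 3 µM delta7-dafachronic acid wells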
hcDAF-12 act: H. contortus DAF-12 activation, primary screen. HEK293 hcDAF-12 lit1-tk-luc reporter, luminescence; 0% DMSO, 100% Δ7-dafachronic acid. 370,000 tested, 1.4% active. activation, % at 6.8 µM;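 active = activation above the mean of all tested compounds plus 3 SD, cut at about 5.5% in these data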;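 note: 100% = response to 3 µM Δ7-dafachronic acid high control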
An asterisk follows results filed as active; · = no result shown.

SMILES	DAX1 inh-1	hgDAF-12 ag	DAX1 inh-2	SMARCA2 activ	ssDAF12 agonist	hcDAF-12 act
COc1ccc(S[C@]2(C(=O)N(C)C)CC(=O)N(C(=O)c3ccccc3)[C@@H]2c2ccc(OC)cc2)cc1	-2	-3	·	-1	-1	-1
CC(=O)Cc1nsc(Nc2ccc(C)cc2)n1	4.2*	12*	3	5	1	5
COC(=O)c1[nH]c2ccccc2c1NS(=O)(=O)c1ccc(F)c(C)c1	-1	-3	0	-3	-1	0
COc1ccc(C(=O)CC(=O)c2ccccc2O)cc1OC	0	1	2	2	-1	0
COc1ccc(CN(CCN2CCOCC2)C(=O)c2cc(F)ccc2F)cc1OC	0	-2	·	-4	-1	-3
CC(=O)NCCc1nc2cc(NC(=O)c3ccc(Cl)cc3)ccc2n1C	2	11*	2	7	-1	2
Cc1nc(SCC(=O)Nc2cccc(S(=O)(=O)N3CCOCC3)c2)nc(C)c1C	-2	1	-1	-5	-1	-2
COc1ccc2c(ccc[n+]2[O-])c1	0	3	0	0	-1	1
CCCC(=O)OC12CCCN(C1)/C(=C/c1ccc(Cl)cc1)C2 (stereo unspecified)	1	2	·	-2	-1	-1
C=CCN1CC(c2nc3ccccc3n2Cc2ccccc2)CC1=O (stereo unspecified)	-1	-2	-1	-2	-1	1
Cc1ccc2nc(NC(=O)c3ccc(N4C(=O)CCC4=O)cc3)sc2c1	1	5	1	-4	0	5.9*
O=C(O)c1ccc(N=Nc2c(O)[nH]c3ccc(Br)cc23)cc1	1	11*	3	6	0	5
O=C(NNC(=O)c1ccncc1)NC1CCCCC1	0	1	4.8*	-4	-2	-1
COc1ccc(OCC2CCNCC2)cc1	0	4	4.5*	-1	0	1
COC(=O)c1c(-c2ccc(OC)cc2)c2c(c3c4cc(OC)ccc4n(S(=O)(=O)c4ccc(C)cc4)c13)C(=O)N(C)C2	-1	3	·	-3	-1	2
C[C@@H]1CN([C@@H](C)CO)C(=O)CCCn2cc(nn2)CO[C@H]1CN(C)C(=O)CCCN(C)C	1	0	0	4	-1	2
Cn1ccsc1=NC(=O)c1cccc(C#N)c1	0	3	4.5*	0	-1	0
O=C(O)CC(CC(=O)Nc1ccc(F)c(Cl)c1)c1ccc(Cl)cc1Cl (stereo unspecified)	0	1	10*	-1	-2	-1
C[n+]1c(/C=C/c2ccc3c(c2)OCO3)ccc2ccccc21	-1	-6	6.0*	-3	-3	-2
O=C(NCCCCCCOC1=NS(=O)(=O)c2ccccc21)C(=O)Nc1ccccc1	0	11*	0	-1	-1	-1
C=CCNC(=O)c1cc2sccc2n1C	0	1	1	-1	-1	0
CCOC(=O)/C(C#N)=C/C1=C(N2CCOCC2)C(C)(C)OCC1	1	0	4.3*	-3	-1	0
O=C(O)CCCC[n+]1ccccc1	0	1	·	0	-2	-1
Cc1cccc(-c2cc3nc4c(c(N5CCOCC5)n3n2)CCCC4)c1	4.5*	8	3	6	-1	3
Cc1cc(NC(=O)CSc2ccc(-c3cccc([N+](=O)[O-])c3)nn2)no1	4.0*	-2	0	-5	0	2
SMILES	DAX1 inh-1	hgDAF-12 ag	DAX1 inh-2	SMARCA2 activ	ssDAF12 agonist	hcDAF-12 act
O=C1c2ccccc2NC(c2ccccc2O)N1O (stereo unspecified)	0	2	0	-1	-1	1
CCOc1ccccc1/C=N/Nc1ccc(Cl)nn1	0	-1	1	-3	1.0*	0
CN1CCN(C(=S)c2ccc(-c3cccc(Cl)c3Cl)o2)CC1	3	12*	2	3	0	4
CCC(C(=O)Nc1c(C)cccc1C)n1c(-c2cnc(C)cn2)nc2ccccc21 (stereo unspecified)	-1	-2	·	0	-1	0
COc1ccc([C@H]2C=C3CN(C(=O)OC(C)(C)C)S(=O)(=O)[C@H]3C[C@H]2OC(=O)c2ccc(C(F)(F)F)cc2)cc1	1	0	2	-1	0	5.7*
CN(Cc1ccccc1)S(=O)(=O)c1cccc(C(=O)OCC2CCCCC2)c1	0	-1	·	-2	-2	0
